The whole screen tested about 2,400 compounds, of which about 580 (24%) were called active.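 How the source made its calls: active means activity change at or above the mean plus 3 SD of buffer wells without dofetilide, per plate; inactive means the rest.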 Only a sample is shown.

In this experiment the target is Potassium voltage-gated channel subfamily KQT member 2 (Rattus norvegicus) (UniProt O88943). Put plainly: KCNQ2 potentiation in CHO cells – cell-based, FluxOR thallium flux, counter-screen for hERG block protector project, confirmation (AID 1942).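 Further: normalized value minus buffer-control mean plus three SD of buffer wells.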 The note with it: FluxOR thallium flux fluorescence, at 10 µM, active compounds read high.
Sequence of Potassium voltage-gated channel subfamily KQT member 2 (Rattus norvegicus) (O88943 whole entry, looked up): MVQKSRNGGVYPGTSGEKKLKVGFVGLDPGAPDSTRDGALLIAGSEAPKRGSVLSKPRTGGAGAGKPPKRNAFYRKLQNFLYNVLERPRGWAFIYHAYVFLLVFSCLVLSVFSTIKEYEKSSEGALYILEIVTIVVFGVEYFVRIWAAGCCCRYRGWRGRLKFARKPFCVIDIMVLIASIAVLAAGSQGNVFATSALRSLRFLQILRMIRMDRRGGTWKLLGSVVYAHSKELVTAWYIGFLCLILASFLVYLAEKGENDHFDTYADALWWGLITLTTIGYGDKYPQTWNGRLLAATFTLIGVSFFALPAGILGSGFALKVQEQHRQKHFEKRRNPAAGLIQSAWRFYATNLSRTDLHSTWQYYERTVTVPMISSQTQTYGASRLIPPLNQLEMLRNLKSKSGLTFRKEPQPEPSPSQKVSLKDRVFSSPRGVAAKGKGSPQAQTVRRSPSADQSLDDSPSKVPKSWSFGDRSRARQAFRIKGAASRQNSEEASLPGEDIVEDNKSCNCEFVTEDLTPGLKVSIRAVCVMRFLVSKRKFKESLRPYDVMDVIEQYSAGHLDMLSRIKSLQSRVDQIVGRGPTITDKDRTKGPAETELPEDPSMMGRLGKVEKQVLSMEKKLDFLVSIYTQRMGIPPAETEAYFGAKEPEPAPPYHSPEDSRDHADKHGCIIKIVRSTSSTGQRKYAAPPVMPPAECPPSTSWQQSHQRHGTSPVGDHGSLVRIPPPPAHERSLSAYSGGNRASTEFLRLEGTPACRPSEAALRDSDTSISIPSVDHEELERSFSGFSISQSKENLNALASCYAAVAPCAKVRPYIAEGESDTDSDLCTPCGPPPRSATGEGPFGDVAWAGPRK
Regarding `O=c1c(C(c2ccc(O)cc2)c2c(O)nc3n(c2=O)CCS3)c(O)nc2n1CCS2`, the activity change, less the hit threshold was -11.7% (inactive).

On to `O=[N+]([O-])c1cc(Cl)cc(/C=N/NC(=S)Nc2ccc(S(=O)(=O)N3CCOCC3)cc2)c1O`, for which the activity change, less the hit threshold is 29.8% (active).

Take `CCn1c(O)c(N=NC2=NC(=O)CS2)c2ccccc21`: the activity change, less the hit threshold is -5.8% (inactive).

Consider `O=C(O)c1cccc(C(=O)Nc2cccc(NC(=O)C3CCCO3)c2)c1` (centres undefined), for which the activity change, less the hit threshold is -21.4% (inactive).

With `CC(=O)c1n[nH]nc1NC(=O)c1ccccc1`, the activity change, less the hit threshold is -9.7% (inactive).

As for `CC1CCc2c(sc(NS(=O)(=O)c3ccccc3)c2C(=O)OC(C)C)C1` (centres undefined), the activity change, less the hit threshold is 8.2% (active).

As to `CCOC(=O)c1c(NC(=S)NC)sc2c1CC(C)(C)SC2`, the activity change, less the hit threshold was 97.7% (active).

For the molecule `CCOC(=O)CC(=O)CSc1nc2c(C)c(C)ccc2cc1C`, the activity change, less the hit threshold was -15.8% (inactive).

For the molecule `COc1ccc(/C=C2\SC(c3ccc(C)cc3)=NC2=O)cc1OC`, the activity change, less the hit threshold is -17.7% (inactive).

As for `Cc1cc(NC(=O)CCCn2cnc([N+](=O)[O-])n2)no1`, the activity change, less the hit threshold was -14.3% (inactive).

On to `COc1cc(OC)cc(C(=O)OCC(=O)N(C)c2ccccc2)c1`, for which the activity change, less the hit threshold is -28% (inactive).

In the case of `O=c1ccn(CCCBr)c(=O)[nH]1`, the activity change, less the hit threshold is -13.2% (inactive).

On to `CSc1nc2c(c(=O)[nH]1)C(c1ccc(Cl)cc1)CC(=O)N2` (centres undefined), for which the activity change, less the hit threshold is -14% (inactive).

With `O=C(O)C1C2CCC(O2)C1C(=O)Nc1ccc(F)c(Cl)c1` (centres undefined), the activity change, less the hit threshold was -21% (inactive).

For `CCCN(CC(=O)Nc1ccccc1C)C(=O)CCl`, the activity change, less the hit threshold was -25.4% (inactive).

Consider `Cc1ccc(NC(=O)CCc2nc3sc4c(c3c(=O)[nH]2)CCCC4)c(Br)c1`, for which the activity change, less the hit threshold was -14.8% (inactive).

For `COC(=O)c1sc(NC(=S)NC(=O)c2ccccc2F)nc1C`, the activity change, less the hit threshold was 11.7% (active).

With `Cc1cc(C)cc(-n2nnc(C(=O)NCc3ccc4c(c3)OCO4)c2N)c1`, the activity change, less the hit threshold is -15.8% (inactive).

Consider `CCCCn1c(-c2csc(C(C)C)c2)n[nH]c1=S`, for which the activity change, less the hit threshold was 6.8% (active).

On to `Cc1ccc2nc(SCC(=O)N3CCCCCC3)nc(=O)n2c1`, for which the activity change, less the hit threshold is -23.7% (inactive).

Take `CC1(C)CC2(CCO1)C(Nc1ccccc1)=NC(=S)N2CC(N)=O` (centres undefined): the activity change, less the hit threshold was -15.8% (inactive).

Turning to `O=C(CNC1CCCCCC1)Nc1ccccc1N1CCOCC1`, the activity change, less the hit threshold was -21.6% (inactive).

As for `CN(C(=O)CSc1ncnc2sc(-c3ccccc3)cc12)C1CCS(=O)(=O)C1` (centres undefined), the activity change, less the hit threshold is 80.2% (active).

In the case of `CCOC(=O)c1nnn(CC(=O)Nc2cccc(F)c2)c1C(=O)OCC`, the activity change, less the hit threshold was -9.5% (inactive).

Take `CSc1nc(=S)cc(C)[nH]1`: the activity change, less the hit threshold was -1.9% (inactive).

Regarding `O=C(O)COc1ccccc1/C=C1\SC(=S)N(NC(=O)c2ccccc2O)C1=O`, the activity change, less the hit threshold was -12.9% (inactive).

On to `CCn1ccnc1CN1CCCC(CO)(Cc2cccc(OC)c2)C1` (centres undefined), for which the activity change, less the hit threshold is -24.6% (inactive).

Consider `Cc1cccnc1NC(=O)c1csnn1`, for which the activity change, less the hit threshold was -13.6% (inactive).

In the case of `Oc1c(Br)cc(Br)cc1CNc1cccc2cccnc12`, the activity change, less the hit threshold is -29.6% (inactive).

With `S=c1[nH]nc(-c2ccccn2)n1/N=C/c1ccc(-c2ccccc2Br)o1`, the activity change, less the hit threshold was -12.9% (inactive).

As for `COc1ccc(/C=C/C(=O)Nc2ccccc2C(=O)O)cc1`, the activity change, less the hit threshold was -2.2% (inactive).

On to `COc1ccc(-c2nc(=S)c3c([nH]2)Oc2ccc(C)cc2C3)cc1O`, for which the activity change, less the hit threshold is -18.3% (inactive).

Turning to `CCOC(=O)c1c(C)cccc1OCC(N)=O`, the activity change, less the hit threshold is -12.7% (inactive).

In the case of `CCOc1c(OC)ccc2c3c(c(=O)oc12)CCCC3`, the activity change, less the hit threshold is -8.2% (inactive).

Take `Cn1c(CNC(=O)CNC(=O)c2ccc(F)cc2)cc(=O)n(C)c1=O`: the activity change, less the hit threshold was -10.8% (inactive).

For `Cn1c2ccccc2c(=O)c2c(=O)n(Cc3ccco3)c(-c3ccc(Cl)cc3Cl)nc21`, the activity change, less the hit threshold was -29.7% (inactive).

Regarding `CSc1ccccc1-n1nnnc1SCC(=O)Nc1cc(C)ccc1C`, the activity change, less the hit threshold is -20.8% (inactive).

For the molecule `Cc1ccc(/C=N/NC(=O)c2cc(C)oc2C)o1`, the activity change, less the hit threshold was -17.8% (inactive).

As for `Cc1cccc(C(=O)NNC(=S)NC(=O)c2ccccc2)c1`, the activity change, less the hit threshold is -4.5% (inactive).

With `S=c1[nH]c(-c2ccccc2)cn1/N=C/c1cccc2ccccc12`, the activity change, less the hit threshold was -7.9% (inactive).

Take `CC(=O)NC(CSC(CC(=O)c1ccco1)c1ccc(C)cc1)C(=O)O` (centres undefined): the activity change, less the hit threshold is -4.9% (inactive).

Regarding `CCCCC1C2=C(CCCC2=O)OC2=C1C(=O)CCC2`, the activity change, less the hit threshold is -25.6% (inactive).

As to `O=C(C1CC1)N1N=C(c2ccccc2)CC1(O)C(F)(F)C(F)(F)F` (centres undefined), the activity change, less the hit threshold was -22.1% (inactive).

`COc1ccc(/C=C2\SC(=N)N(c3nccs3)C2=O)cc1OC`: the activity change, less the hit threshold was -16.2% (inactive).

With `O=c1c2cc(Br)ccc2nc(-c2ccc([N+](=O)[O-])cc2)n1O`, the activity change, less the hit threshold is 43.1% (active).

As to `O=c1c2ccc(Cl)cc2nc(-c2ccc([N+](=O)[O-])cc2)n1O`, the activity change, less the hit threshold is 26.8% (active).

For `Cc1cccc(C(=O)NC(=S)N2CCc3ccccc3C2)c1`, the activity change, less the hit threshold is 20.8% (active).

Consider `COc1cc(C2C(C#N)=C(N)Oc3c2ccc2ccccc32)ccc1OCC(=O)Nc1ccc(C)cc1` (centres undefined), for which the activity change, less the hit threshold is -15.1% (inactive).

Turning to `CCc1ccc(/C=C/C(=O)c2cc(Br)ccc(=O)c2O)cc1`, the activity change, less the hit threshold is -8.6% (inactive).

As for `CCN(C(=S)NC(=O)c1ccccc1Br)C1CCCCC1`, the activity change, less the hit threshold is 62.1% (active).

In the case of `CCC1CCc2c(sc(NC(=O)C3CC=CCC3C(=O)O)c2C#N)C1` (centres undefined), the activity change, less the hit threshold was 1.4% (active).

For the molecule `O=C(NC(=S)NNC(=O)c1cccs1)c1ccc(Br)o1`, the activity change, less the hit threshold was -12.6% (inactive).

Take `Cc1ccc(NC(=O)c2ccc3c(c2)CCN3S(C)(=O)=O)c(C)c1`: the activity change, less the hit threshold is -23.2% (inactive).

In the case of `O=c1c(O)c(-c2cccs2)oc2ccc(Cl)cc12`, the activity change, less the hit threshold is 111% (active).

On to `Oc1c(N=NC(=S)Nc2ccccc2F)c2ccccc2n1Cc1cccc(Cl)c1`, for which the activity change, less the hit threshold was -13% (inactive).

Consider `O=C1c2ccccc2C(=O)N1Cc1ccco1`, for which the activity change, less the hit threshold is -11.8% (inactive).

As for `Cc1ccc(-c2n[nH]c(=S)nc2-c2ccc(C)cc2)cc1`, the activity change, less the hit threshold was -7.1% (inactive).

As to `COc1cc(S(=O)(=O)Nc2c(C)cc(C)cc2C)ccc1Cl`, the activity change, less the hit threshold is -20.6% (inactive).

`CN(CC(=O)Nc1ccc(OC(F)(F)F)cc1)S(=O)(=O)c1cnc[nH]1`: the activity change, less the hit threshold was -18.2% (inactive).

For the molecule `COc1ccc(C(=O)CNc2ccccc2C#N)cc1`, the activity change, less the hit threshold was -15% (inactive).

For `O=C(NC(=S)NCc1ccccc1)c1ccc(Br)o1`, the activity change, less the hit threshold is 70.4% (active).

For `Cc1ccc(N=Nc2ccc(O)c3ncccc23)cc1`, the activity change, less the hit threshold was -4.3% (inactive).

On to `CC(C)OC(=O)c1c(NC(=O)c2ccco2)sc2c1CCCCC2`, for which the activity change, less the hit threshold was -27.5% (inactive).

`Cc1ccc(C(C)C)cc1OCC(=O)Nc1ccc(N2CCCCC2)cc1`: the activity change, less the hit threshold is -13.5% (inactive).

As to `Cc1ccc(NC(=S)NC(=O)c2ccc(-c3ccccc3)cc2)cc1`, the activity change, less the hit threshold was -11% (inactive).

Turning to `CN(C)CCNc1ncnc2c1sc1nc(N3CCCC3)c3c(c12)CC(C)(C)OC3`, the activity change, less the hit threshold is -13.1% (inactive).

As for `Nc1nonc1C(=O)N1CCCC1`, the activity change, less the hit threshold is -21% (inactive).

Regarding `CCN1CCN(CC(=O)c2ccc(OC)cc2)CC1`, the activity change, less the hit threshold was -18.4% (inactive).

In the case of `CCOc1ccc(C(=O)Nc2ccccc2C(=O)O)cc1`, the activity change, less the hit threshold was -4% (inactive).

As for `O=C(CN1C(=O)S/C(=C\c2cccs2)C1=O)Nc1ccc(C(=O)O)c(O)c1`, the activity change, less the hit threshold was 21.5% (active).

As to `O=C(O)C[C@H]1c2cc(F)ccc2S(=O)(=O)N1C1CCCCC1`, the activity change, less the hit threshold was -10.2% (inactive).

Consider `O=C(/C=C/Nc1ccccc1)C(F)(F)F`, for which the activity change, less the hit threshold is -19.8% (inactive).

Turning to `CN(Cc1cnn(C)c1)C(=O)C1CCC(=O)N(Cc2cccc(C(F)(F)F)c2)C1` (centres undefined), the activity change, less the hit threshold is -19.6% (inactive).

As to `CCc1ccc(NC(=O)C(=O)NNC(=O)c2cccc(OC)c2)cc1`, the activity change, less the hit threshold is 62.3% (active).

For `Nc1cccc(Oc2cnccn2)c1`, the activity change, less the hit threshold is -17.9% (inactive).

On to `COc1ccc(C)cc1S(=O)(=O)NC1CCCCC1`, for which the activity change, less the hit threshold is -6.4% (inactive).

As for `CCCSc1cc(NCCOC(C)=O)c([N+](=O)[O-])c2nonc12`, the activity change, less the hit threshold was -13.1% (inactive).

For the molecule `Cc1ccnc(N2CCC(C(=O)Nc3ccc(Oc4ccccc4)cc3)CC2)n1`, the activity change, less the hit threshold was -22% (inactive).

Take `C/C(Cl)=C\Cn1c(O)c(N=NC(N)=S)c2cc(Br)ccc21`: the activity change, less the hit threshold was 16.1% (active).

With `O=C(COc1ccc(C(=O)c2ccccc2)cc1)Nc1cccnc1`, the activity change, less the hit threshold was -35% (inactive).

Consider `CC(C)C(=O)Nc1cccc(C(=O)Nc2ccccc2C(=O)O)c1`, for which the activity change, less the hit threshold is -17.8% (inactive).

Regarding `CC(C)NC(=S)N/N=C/c1ccc(C(C)(C)C)cc1`, the activity change, less the hit threshold was -8.8% (inactive).

`O=S(=O)(c1ccc(F)cc1)N1CCN(c2ccc(F)cc2)CC1`: the activity change, less the hit threshold was -13.8% (inactive).

Turning to `CCOc1ccccc1CNC(=O)CNC(=O)c1cccs1`, the activity change, less the hit threshold is -20.9% (inactive).

Regarding `CCCC(=O)n1nc(-c2ccccc2)nc1N`, the activity change, less the hit threshold was -17.9% (inactive).

Take `Cc1ccc(C)c(N2CCN(S(=O)(=O)c3ccc(-c4ccc(=O)[nH]n4)o3)CC2)c1`: the activity change, less the hit threshold is -14.6% (inactive).

Take `COc1ccccc1C(=O)NNC(=O)C(=O)Nc1ccc(C)c(Cl)c1`: the activity change, less the hit threshold was 126% (active).

On to `O=C(NC(=S)Nc1nc(-c2ccccc2)cs1)c1ccco1`, for which the activity change, less the hit threshold was -0.7% (inactive).

Take `Cc1ccc(C(=O)N2CCN(c3ccccc3)CC2)cc1S(=O)(=O)N1CCCC1`: the activity change, less the hit threshold was 1.9% (active).

As to `COc1ccc(C(=O)CC(=O)C(=O)Nc2ccccc2Cl)cc1`, the activity change, less the hit threshold was 44.4% (active).

On to `CCOc1ccc(NC(=S)NC(=O)c2ccco2)cc1`, for which the activity change, less the hit threshold was 8% (active).

`CCCCn1c(N)c(C(=S)NC(=O)CC(C)(C)C)c(=O)n(C)c1=O`: the activity change, less the hit threshold is 9.2% (active).

On to `COc1ccc(OC)c(NC(=O)C(=O)NNC(=O)C23CC4CC(CC(C4)C2)C3)c1`, for which the activity change, less the hit threshold is 96.2% (active).

For the molecule `CC(Sc1n[nH]c(=O)[nH]c1=O)C(=O)OCc1ccccc1` (centres undefined), the activity change, less the hit threshold was -11.2% (inactive).

Turning to `COc1ccc(S(=O)(=O)Nc2ccc(Cl)cn2)c(C)c1C`, the activity change, less the hit threshold was -12.1% (inactive).

Regarding `Cc1ccccc1OCC(=O)NNC(=O)c1ccc2c(=O)n3c(nc2c1)CCC3`, the activity change, less the hit threshold is -15.4% (inactive).

Consider `COc1cc2c(=O)nc3n(c2cc1OC)C(c1ccccc1)N=C(N)N3` (centres undefined), for which the activity change, less the hit threshold is -18.8% (inactive).

As for `Cc1ccccc1OC(=O)n1c(=S)oc2cc(Cl)ccc21`, the activity change, less the hit threshold was 9.7% (active).

For the molecule `CC(=O)c1ccc(S(=O)(=O)NCc2ccc(C(=O)N(C)CC(=O)Nc3cccc(F)c3)cc2)cc1`, the activity change, less the hit threshold is -9.1% (inactive).
